# Bioassay records as filed in PubChem.
# A selection: hits, their analogues and other compounds. The true share with any hit is near 4.2%.
# TRPV1 agonist: agonists of human vanilloid receptor 1 (TRPV1); Q8NER1; TRPV1-expressing cells, Fluo-8 calcium influx, agonist mode; activation, % at 8.33 µM; 320,000 tested, 0.19% active; in the data active = activation above about 80%; inconclusive = between about 30% and that limit; note: 0% is about no effect
# Target sequence (Q8NER1 whole entry, looked up): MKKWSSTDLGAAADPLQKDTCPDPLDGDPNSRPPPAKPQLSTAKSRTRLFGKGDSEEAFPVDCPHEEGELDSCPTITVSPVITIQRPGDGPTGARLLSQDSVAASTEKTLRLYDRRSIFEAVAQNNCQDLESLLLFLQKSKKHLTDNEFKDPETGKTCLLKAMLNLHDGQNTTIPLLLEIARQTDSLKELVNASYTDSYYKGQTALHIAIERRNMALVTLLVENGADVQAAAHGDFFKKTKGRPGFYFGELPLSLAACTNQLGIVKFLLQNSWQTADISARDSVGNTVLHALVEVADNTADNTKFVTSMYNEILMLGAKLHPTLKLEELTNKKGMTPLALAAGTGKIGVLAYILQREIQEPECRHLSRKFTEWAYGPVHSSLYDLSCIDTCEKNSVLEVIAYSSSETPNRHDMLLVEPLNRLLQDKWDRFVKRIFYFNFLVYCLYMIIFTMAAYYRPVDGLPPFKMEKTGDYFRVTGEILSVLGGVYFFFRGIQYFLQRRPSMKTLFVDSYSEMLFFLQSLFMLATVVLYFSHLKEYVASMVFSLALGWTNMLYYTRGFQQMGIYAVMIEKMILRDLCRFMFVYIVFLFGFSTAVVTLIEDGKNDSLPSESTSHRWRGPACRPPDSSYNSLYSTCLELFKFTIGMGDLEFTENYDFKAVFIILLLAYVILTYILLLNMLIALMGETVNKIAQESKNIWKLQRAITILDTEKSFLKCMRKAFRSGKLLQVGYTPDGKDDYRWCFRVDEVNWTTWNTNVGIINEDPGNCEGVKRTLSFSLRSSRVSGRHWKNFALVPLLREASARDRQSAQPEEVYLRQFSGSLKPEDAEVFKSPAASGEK
#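 Cells expressing TRPV1 were dye-loaded with Fluo-8 and read kinetically: 10 s baseline, 3 min after compound (agonist portion), then 2 min after EC20 capsaicin (allosteric enhancer portion). Calcium-bound dye fluorescence at 480/520 nm.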
# D1 potentiator: enhances dopamine response at the human D1 receptor | P21728 | HEK293 TREx D1 cells, calcium flux, dopamine EC20 potentiation | potentiation, % at 10 µM | 360,000 tested, 0.036% active; in the data active = potentiation above about 30%; note: 0% is about no effect
# D1 ag: human D1 receptor agonism. P21728. HEK293 T-REx D1 cells, calcium flux, agonist mode. activation, % at 2 µM. 360,000 tested, 1% active. AID 504660; in the data active = activation above about 30%; note: 0% is about no effect
#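 Inducible HEK293 T-REx D1 cells, force-coupled to calcium signalling, were plated at 4000 cells/well with tetracycline and held overnight at 30 C. After no-wash calcium dye loading, compound-evoked calcium rise over 180 s flagged agonists.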
# D1 antagonist: antagonists of human D1 dopamine receptor. HEK293 TREx D1 cells, calcium flux, dopamine EC80; stronger effect = lower value. 360,000 tested, 3.2% active. activity change, negative = inhibition, % at 10 µM. AID 504652; in the data active = activity change below about -30%; note: % is set by controls: 0 for no effect and ±100 for the full control effect
#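 Using tetracycline-induced force-coupled D1 Hek293 cells and a calcium dye, signals were followed for 180 s after compound, then for 180 s after EC80 dopamine, to detect inhibitors.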
# TRPV1 PAM: potentiators of human vanilloid receptor 1 (TRPV1); Q8NER1; TRPV1-expressing cells, Fluo-8 calcium influx, capsaicin EC20 potentiation; potentiation, % at 8.33 µM; 320,000 tested, 0.02% active; AID 540277; in the data active = potentiation above about 80%; inconclusive = between about 30% and that limit; note: 0% is about no effect
#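 Cells expressing TRPV1 were dye-loaded with Fluo-8 and read kinetically: 10 s baseline, 3 min after compound (agonist portion), then 2 min after EC20 capsaicin (allosteric enhancer portion). Calcium-bound dye fluorescence at 480/520 nm.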
# * = called active by the depositor; u = inconclusive; x = not tested or not shown; ! = a repeat was not active.
SMILES,TRPV1 agonist,D1 potentiator,D1 ag,D1 antagonist,TRPV1 PAM
Cc1ccc(CNC(=O)C(=O)Nc2c3c(nn2-c2ccc(F)cc2)CSC3)cc1,x,-2,3,x,x
O=C(Nc1cccc(F)c1)Nc1ccccn1,7,-5,0,-37*,-44
CN1CCN(C2=Cc3ccccc3Sc3cc(F)ccc32)CC1,3,-9,8,-62*,3
Cc1cc(N2CCOCC2)n2ncc(-c3ccc(Cl)cc3)c2n1,-1,-5,2,-33*,5
CC(C)(CNC(=S)NCCc1ccccc1)CNC(=S)NCCc1ccccc1,5,-7,15,-30*,-2
Cc1c(C(=O)Nc2cccc(C(F)(F)F)c2)oc2ccc(S(=O)(=O)N(C)C3CCCCC3)cc12,x,0,-3,-5,x
COc1cccc(C(=O)N(C)CC2CCN(CCc3cccc(C(F)(F)F)c3)CC2)c1,1,5,-3,-32*,u
COc1ccccc1NC(=O)c1nnn(Cc2ccccc2)c1NC(=O)C(F)(F)F,3,8,2,-1,7
CCCn1cc(SCC(=O)Nc2ccc3c(c2)OCO3)c2ccccc21,28,0,-1,-15,-4
C=CCc1ccccc1OCC(O)CN1CCN(c2ccc(C)cc2)CC1 (stereo not given),3,-12,1,-50*,13
O=C(Nc1ccc(Cl)cc1)c1ccc(OC2CSC2)cc1,3,-2,5,-2,-1
O=C(Nc1ccc2c(c1)OCO2)Nc1cnccn1,0,1,2,-8,-3
CCn1c(=O)c2sccc2n2c(CCCC(=O)N3CCN(c4ccc(OC)cc4)CC3)nnc12,x,1,1,0,x
Cc1nc2ccccn2c1C(=O)N/N=C/c1cc(C)n(-c2ccc(Br)cc2)c1C,-1,-23,2,-47*,17
Cc1cccc2sc(N(CCCN(C)C)C(=O)c3ccc(C(=O)c4ccccc4)cc3)nc12,0,-3,24,-31*,-30
CCOc1ccc(-c2nc(C(N)=O)c3c(n2)n(-c2ccc4c(c2)OCO4)c(=O)n3CC)cc1,x,-4,1,-14,x
CCCN(Cc1cc2cc(C)ccc2[nH]c1=O)C(=O)c1cccc(Cl)c1,x,0,-1,1,x
CN(C)CCCNC(=S)NCC(c1ccc(Cl)cc1Cl)c1c[nH]c2ccccc12 (stereo not given),5,-4,61*,-40*,10
O=C(c1ccc(Cl)c(S(=O)(=O)N2CCOCC2)c1)N(Cc1ccco1)Cc1cccs1,17,-5,4,-1,-8
CCc1ccc(-n2c(Cc3ccccc3)nnc2SCc2nc(-c3cccs3)no2)cc1,x,18,84*,-37*,x
CCOc1ccc(-c2noc(CCCC(=O)NC3CCCC3)n2)cc1OC,-2,x,0,-85*,-42
CCO[C@H]1OC(C(=O)NCc2ccccc2)=C[C@@H](C)[C@@H]1CCCO,-2,2,-6,-11,17
COc1ccc(CNCCC(c2ccccc2)c2ccc3c(c2)OCO3)cc1 (stereo not given),1,3,133*,-16,0
Cc1ccc(NC(=O)CSc2nc(-c3cccs3)cc(C(F)(F)F)n2)cc1C,x,-3,7,2,x
CCCCCn1c(=O)[nH]c2cc(C(=O)NCc3ccccn3)ccc2c1=O,7,-4,2,-9,-9
SMILES,TRPV1 agonist,D1 potentiator,D1 ag,D1 antagonist,TRPV1 PAM
CN1C(=O)C(N=Nc2ccccc2C(=O)O)N(C)C1=S (stereo not given),8,3,46*,2,5
COc1cc2ccnc(Cc3cccc(OC)c3OC)c2cc1OC,-2,-1,12,-44*,-14
Cc1nc2ccc([N+](=O)[O-])cc2c(=O)n1Cc1ccc(Cl)cc1,0,-5,3,-22,17
CN(Cc1ccccc1)S(=O)(=O)c1nnc(NC(=O)c2ccccc2Cl)s1,x,-2,1,-4,x
CC1=C(c2ccc(C)c(C)c2)S(=O)(=O)N=C1N1CCC(C(=O)NCc2ccccc2C)CC1,x,-7,2,-30,x
Cc1c(C)n(Cc2ccc(F)cc2)c2ccc(C(=O)NCCN3CCOCC3)cc12,u,-19,6,-30*,-21
O=C(O)c1ccccc1C(=O)Nc1ccc(Oc2cccc(C(F)(F)F)c2)nc1,7,-1,1,9,8
Cc1ccc(OCc2nc3ccccc3n2Cc2ccccc2Cl)cc1,x,-5,25,-2,x
COc1ccc(-n2ncc3c(NCc4ccco4)ncnc32)cc1,-3,-7,0,14,7
O=C(Nc1nc2c(s1)CCCC2)c1cc(-c2ccccc2)nc2ccccc12,13,5,32*,9,-5
COc1ccc(NC(=O)c2oc3ccccc3c2NC(=O)Cc2ccc(F)cc2)c(OC)c1,x,-3,3,-5,x
COc1ccc(S(=O)(=O)c2cc3cc(C(C)(C)C)cc(O)c3oc2=O)cc1,x,-3,2,-6,x
Cc1ccc(S(=O)(=O)NCC2CCC(C(=O)NCc3cccs3)CC2)cc1 (stereo not given),4,-6,4,-6,1
S=C(N/N=C/c1ccc(Cl)cc1)N1CCOCC1,u,-9,1,-37*,-7
CCc1nnc(NC(=O)CSc2nccn2Cc2ccccc2)s1,x,1,8,-7,x
Cc1ccc(-n2ncc(C(=O)NCCN3CCC(Cc4ccccc4)CC3)c2C2CCN(C(=O)OC(C)(C)C)CC2)cc1,x,1,56*,-10,x
CC1CCCC(C)N1C(=O)c1cc2ncc(CCCl)cn2n1 (stereo not given),6,-2,3,-10,-3
O=C(NCc1nc(-c2ccc(C(F)(F)F)cc2)no1)Nc1ccc(OC(F)(F)F)cc1,8,-9,10,-37*,-22
Cc1c(N/C(=N/S(=O)(=O)c2ccc(Cl)cc2)c2ccccc2)c(=O)n(-c2ccccc2)n1C,-1,-2,2,-63*,6
O=C(c1ccc(N2CCCCC2)c([N+](=O)[O-])c1)N1CCN(S(=O)(=O)c2ccccc2)CC1,10,-3,0,16,-13
N#Cc1c(SCC(=O)O)nc(-c2ccccc2)c2c1CCCC2,2,-5,3,8,-3
CC(=O)c1cccc(NC(=O)c2oc(=O)c3ccccc3c2-c2ccccc2)c1,x,-2,5,-43*,x
OCc1ccccc1OCCCN1CCC(Cc2ccccc2)CC1,1,-5,5,-39*,-1
CCN1CCN(c2ccc(NC(=O)c3cc(S(=O)(=O)N4CCCC4)ccc3Cl)cc2)CC1,1,-13,3,-42*,-8
CCc1ccc(-n2nnc(-c3nc(-c4cccs4)no3)c2N)cc1,x,-4,1,9,x
COc1ccc(NC(=O)Cn2c(=O)n(-c3cccc(C)c3)c(=O)c3c2c2cc(C)ccc2n3C)cc1OC,x,1,2,2,x
